Inconclusive results are not listed. Where a call stands in place of a potency, no number is given. Active and inactive are the calls of the source. Calls come from the whole dose curve; as a rule, active = well fitted inhibition curve with a large enough effect; inconclusive = small, poorly fitted or top-dose-only effect; inactive = flat fitted curve, though single readings scatter.
Potency is the fitted concentration of half-maximal effect.

The target of the test is Glutathione peroxidase 1 (Homo sapiens) (UniProt P07203). As to the kind of experiment: Primary qHTS Assay for Inhibitors of Recombinant Selenoprotein Glutathione Peroxidase 1 (GPX1) (AID 1845191). Note: nearly all actives have a fitted effect of over 65% in size. Particulars: recombinant GPX1, GR-coupled NADPH fluorescence, 15 min; series mostly up to 48.8 µM. The gist of the method: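 GPX1 10 nM, GR 100 nM, GSH 1 mM, NADPH 0.5 mM, CHP 0.5 mM (final). 30-min cpd preincubation, RT. Ex340/Em450 read t=0, t=15 min.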
Chain of Glutathione peroxidase 1 (Homo sapiens) (P07203 whole entry, looked up): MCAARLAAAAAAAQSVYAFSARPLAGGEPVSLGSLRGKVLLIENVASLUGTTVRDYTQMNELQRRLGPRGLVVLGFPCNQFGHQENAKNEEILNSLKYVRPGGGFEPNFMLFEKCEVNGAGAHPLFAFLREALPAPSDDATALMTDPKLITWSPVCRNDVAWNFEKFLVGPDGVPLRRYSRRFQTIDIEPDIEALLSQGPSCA
Take `C=CC(C)(C)c1[nH]c2ccccc2c1C[C@@H]1NC(=O)[C@H](C)NC1=O`: the Potency entry is “inactive”.
With `COc1ccc(NC(=O)C2C[C@H](C)CC[C@H]2C(C)C)cc1` (some centres undefined) the entry was “inactive”.
With `COCCCNC(=O)c1ccc(Cn2c(=O)c3ccccc3n(Cc3ccc(C(C)C)cc3)c2=O)cc1` the entry was “inactive”; with `Cc1nc2ccc(-n3ncc(C(=O)c4cc5ccccc5[nH]4)c3N)cc2[nH]1`, “inactive”; with `N#Cc1ccc(COc2ccc(-c3cccc4nc(NC(=O)C5CC5)nn34)cc2)cn1`, “inactive”.
The same measure for `C=C1CC(=O)C2OC2(C)CC2OC(=O)C(=C)C2C(O)C1OC(=O)/C(C)=C\C` (centres undefined): “inactive”.
For the compound `Cc1cc(C)nc(SCC(=O)Nc2ncc(Cc3cccc4ccccc34)s2)n1`, the Potency entry was “inactive”.
The same measure for `COc1ccc(CN2CCN(CCCSc3cc(C(C)(C)C)c(O)c(C(C)(C)C)c3)CC2)c(OC)c1OC`: “inactive”; for `CCOC(=O)C1(CCOc2ccccc2)CCN(Cc2ccc(O)c(Cl)c2)CC1`: “inactive”.
With `COc1cc(C(C)=O)c(OC)c2c1OC(C)(C)C=C2` the entry was “inactive”; with `Cn1ncc(Cl)c1-c1cc(C(=O)N[C@H](CN)Cc2ccc(F)c(F)c2)sc1Cl`, “inactive”.
With `C=C(CCC1C(C)(O)CCC2C(C)(C)C(O)CCC12C)C(O)CO` (centres undefined), the Potency entry was “inactive”.
For `C=C1CC[C@H]2C(=C)CC[C@H]3C(=C)C(=O)O[C@@H]3[C@@H]12`, the Potency entry is “inactive”.
Turning to `C=C1C(=O)OC2/C=C(\COC(C)=O)CC/C=C(\C=O)CC(OC(=O)C(C)CC)C12` (centres undefined), the Potency result was “inactive”.
With `C=C[C@]1(C)C[C@H](O)[C@H]2C(=C)C(=O)O[C@@H]2[C@H]1C(=C)CO` the entry was “inactive”; with `Cc1ccc(NC(=O)N2CCN(c3nc(N)nc4sc(-c5cccnc5)nc34)CC2)cc1`, 14.3 µM (active); with `C/C=C(/C=C(C)/C=C/C=C/C=C(\C)C(=O)C12OC1C(O)(CCO)NC2=O)C(=O)OC` (centres undefined), “inactive”.
As for `Nc1cccc(CNC(=O)c2ccc(Oc3ccc(OCc4cccc(F)c4)cc3)nc2)c1`, the Potency entry was “inactive”.
Take `Cc1nc2c(C(F)(F)F)cccc2nc1-c1ccc(-c2cccc(S(C)(=O)=O)c2)cc1`: the Potency result is “inactive”.
`NC(N)=N/N=C/c1ccccc1Cl`: the Potency result was “inactive”.
`C=C(C)Cn1c(SCC(=O)c2cccs2)nc2sc3c(c2c1=O)CCCC3`: the Potency result is “inactive”.
For `CC(=O)O[C@@H]1CC[C@@]2(C)C(CC[C@]3(C)C2[C@H](O)C=C2[C@H]4[C@@H](C)[C@H](C)CC[C@]4(C)CC[C@]23C)[C@@]1(C)C(=O)O` (some centres undefined), the Potency result is “inactive”.
Turning to `CCS(=O)c1nc(-c2cccc(OCc3ccccc3)c2)cc(C(F)(F)F)n1` (centres undefined), the Potency result was “inactive”.
Take `O=C(O)C1=CO[C@@H](O[C@@H]2O[C@H](CO)[C@@H](O)[C@H](O)[C@H]2O)[C@@H]2C(CO)=CC[C@H]12`: the Potency result is “inactive”.
As to `C=CC(=O)N1CCCN(c2cc(NCCC(=O)O)nc(-c3ccccn3)n2)CC1`, the Potency result is “inactive”.
With `Cc1ccc(C2(C(=O)N3CCC(n4nc(-c5ccccc5)oc4=O)CC3)CC2)cc1` the entry was “inactive”.
In the case of `C=C1CC2OC(=O)C(=C)C2C(OC(=O)/C(C)=C\C)CC2(C)OC1=CC2=O` (centres undefined), the Potency result was “inactive”.
As for `C=C1C(=O)OC2CC(C)C(CCC(C)=O)=CCC12` (centres undefined), the Potency entry is “inactive”.
With `Fc1ccc(-c2cncc(CN3CCN(c4cccc5c4OCCO5)CC3)c2)cc1` the entry was “inactive”; with `CC(=O)c1ccc2c(c1)[C@H](NC(=O)c1ccc(F)c(Cl)c1)[C@H](O)C(C)(C)O2`, “inactive”.
The same measure for `CC(=O)OC[C@]12[C@H](OC(C)=O)[C@H](OC(=O)c3ccccc3)[C@@H]3[C@@H](OC(C)=O)[C@]1(OC3(C)C)[C@H](C)C[C@H](OC(C)=O)[C@@H]2OC(=O)c1ccccc1`: “inactive”; for `COc1ccc2c(NC(=O)Nc3cccc(C(F)(F)F)n3)ccnc2c1`: “inactive”.
Turning to `CC(C)c1cc(-c2ccc(F)c3ccccc23)nc(N)n1`, the Potency result is “inactive”.
Consider `COc1c(C(O)CC(C)C)ccc2c1C(=O)OCc1cc(C)cc(O)c1O2` (centres undefined), for which the Potency entry is “inactive”.
Turning to `CC(=O)NC[C@H]1CN(c2ccc(N3CCSCC3)c(F)c2)C(=O)O1`, the Potency entry was “inactive”.
With `C=C(C)C(=O)O[C@H]1C[C@@](C)(O)C2(O)CCC(C)(/C=C3/OC(=O)C(COC)=C31)O2` (some centres undefined) the entry was “inactive”.
As for `Cc1ccc(C(C)C)c(O[C@@H]2O[C@H](CO)[C@@H](O)[C@H](O)[C@H]2O)c1`, the Potency entry is “inactive”.
In the case of `C[C@H](CN(C)C)Oc1nc(Nc2cc3cccc(Cl)c3cn2)cnc1C#N`, the Potency result was “inactive”.
As for `CCCCCCCCC(=O)N[C@H](CN1CCCC1)[C@H](O)c1ccc2c(c1)OCCO2`, the Potency entry was “inactive”.

For the origin of these results see PubChem BioAssay (NCATS).
